This is an account of results in PubChem BioAssay (EPA / NIEHS).

Structures are written as SMILES. Records with an inconclusive call do not appear. Active and inactive are the calls of the source. The calls were made as follows: active = hit-call score of the fitted dose curve at least 0.9, where 1 is the maximum; inconclusive = response in the unintended direction; inactive = score below 0.9.

This test deals with Androgen receptor (Homo sapiens) (UniProt P10275). In words: ATG_AR_TRANS: Attagene TRANS-FACTORIAL HepG2 Assay for human Androgen Receptor (AR) (AID 2282973). Conditions: HepG2 Attagene TRANS-FACTORIAL AR reporter transcription. In short, it runs like this:
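Steps: transfect HepG2 with multiple GAL4-UAS reporter transcription units (TRANS format, exogenous NR-Gal4 protein); dose 24 h; isolate RNA, reverse-transcribe, PCR-amplify, FAM-label, HpaI-digest; resolve by capillary electrophoresis. Positive direction vs DMSO.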

Androgen receptor (Homo sapiens), sequence (P10275 whole entry, looked up, the tested form may be a part): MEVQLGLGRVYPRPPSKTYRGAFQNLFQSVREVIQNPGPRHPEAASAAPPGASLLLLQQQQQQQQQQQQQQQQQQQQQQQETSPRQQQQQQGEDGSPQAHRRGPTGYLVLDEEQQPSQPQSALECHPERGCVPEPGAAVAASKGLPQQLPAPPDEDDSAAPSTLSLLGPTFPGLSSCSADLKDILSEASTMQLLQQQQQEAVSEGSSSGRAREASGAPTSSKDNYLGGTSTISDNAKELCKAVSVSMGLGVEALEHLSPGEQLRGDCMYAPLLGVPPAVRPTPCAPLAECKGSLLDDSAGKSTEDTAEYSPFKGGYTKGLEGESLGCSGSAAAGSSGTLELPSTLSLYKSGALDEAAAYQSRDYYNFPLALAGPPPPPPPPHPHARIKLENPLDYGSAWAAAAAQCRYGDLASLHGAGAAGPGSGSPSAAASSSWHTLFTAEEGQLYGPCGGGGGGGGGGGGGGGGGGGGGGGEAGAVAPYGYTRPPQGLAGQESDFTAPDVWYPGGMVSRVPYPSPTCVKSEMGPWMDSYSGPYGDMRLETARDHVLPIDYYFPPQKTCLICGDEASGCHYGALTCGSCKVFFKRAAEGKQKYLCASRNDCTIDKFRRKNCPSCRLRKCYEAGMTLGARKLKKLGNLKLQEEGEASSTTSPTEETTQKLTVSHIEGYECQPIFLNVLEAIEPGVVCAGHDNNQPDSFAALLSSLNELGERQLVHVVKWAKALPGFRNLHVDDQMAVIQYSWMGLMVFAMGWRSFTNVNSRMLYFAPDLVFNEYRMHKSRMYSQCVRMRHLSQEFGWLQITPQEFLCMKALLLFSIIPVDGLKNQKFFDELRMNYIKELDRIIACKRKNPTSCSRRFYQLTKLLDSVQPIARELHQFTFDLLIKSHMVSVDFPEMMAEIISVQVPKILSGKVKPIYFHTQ

`CCCCCCOC(=O)c1ccc(O)cc1`: the compound was called inactive.
Next, `COc1cc2c(c(OC)c1OC)-c1ccc(OC)c(=O)cc1[C@@H](NC(C)=O)CC2`: “inactive”.
As to `CCOc1cccc(-n2cc(C(=O)N3CCN(c4cc(C(=O)O)c5ccccc5c4)CC3)nc2-c2ccc(C)cc2)c1`, the outcome was inactive.
`CCc1c(C)cc(N)c(CC)c1N`: the result was inactive.
As to `C=C(C)C(=O)OCCOc1ccccc1`, the call was inactive.
As for `CCCCC1CCC(O)CC1` (stereo not given), the outcome was inactive.
On to `CCC(O)CO` (stereo not given), for which the outcome was inactive.
The same measure for `CCCCCCCCCCCC[N+](C)(C)Cc1ccccc1`: “inactive”; for `CCC(=O)C1CC(C(C)C)CC=C1C` (stereo not given): “inactive”.
`O=CC(F)(F)C(F)(F)C(F)(F)C(F)F`: the call was inactive.
In the case of `COC(C)(C)CC(C)=O`, the result was inactive.
With `FC(F)(F)C1(F)C(F)(F)C(F)(F)C(F)(F)C1(F)F`, the outcome was inactive.
The same measure for `O=C(O)CCCCCCCCCC(=O)O`: “inactive”.
Take `CN(C)Cc1ccccc1O`: the result was inactive.
For the compound `c1ccc(Sc2ccccc2)cc1`, the call was inactive.
With `O=c1cccc[nH]1`, the outcome was inactive.
As to `CCCC/C=C/C=C\C=O`, the call was inactive.
The same measure for `CCc1cccc(CC)c1NC(=O)C(=O)O`: “inactive”; for `CC(C)(C)c1cc(CCC(=O)NCCCCCCNC(=O)CCc2cc(C(C)(C)C)c(O)c(C(C)(C)C)c2)cc(C(C)(C)C)c1O`: “inactive”; for `OCCCC(F)(F)C(F)(F)C(F)(F)C(F)(F)C(F)(F)C(F)(F)C(F)(F)C(F)(F)F`: “inactive”.
`Cc1ccc(C)c(O)c1C`: the compound was called inactive.
On to `CCCC(=O)c1cc(O)c(O)cc1O`, for which the outcome was inactive.
Consider `C[C@H]1O[C@@H](O[C@H]2[C@@H](O)C[C@H](O[C@H]3[C@@H](O)C[C@H](O[C@H]4CC[C@@]5(C)[C@H](CC[C@@H]6[C@@H]5C[C@@H](O)[C@]5(C)[C@@H](C7=CC(=O)OC7)CC[C@]65O)C4)O[C@@H]3C)O[C@@H]2C)C[C@H](O)[C@@H]1O`, for which the outcome was inactive.
Next, `CCCCCCCC(OC)OC`: “inactive”.
As for `O=C(O)C(F)(F)C(F)(F)OC(F)(F)F`, the outcome was inactive.
The same measure for `NCCCN1CCN(CCCN)CC1`: “inactive”; for `Cc1cc(=O)[nH]c(C(C)C)n1`: “inactive”.
Next, `CCOC(=O)OC(=O)OCC`: “inactive”.
The same measure for `CC(C)CCCC(C)CCO` (stereo not given): “inactive”; for `CCCCCCCCCC[N+](C)(C)[O-]`: “inactive”; for `CCOC(OCC)C(=O)c1ccccc1`: “inactive”.
Take `[Co]`: the compound was called inactive.
With `Nc1cc(Cl)c(-c2cc(Cl)c(N)cc2Cl)cc1Cl`, the call was inactive.
Take `OC[C@H]1O[C@@H](O[C@H]2[C@H](O)[C@@H](O)[C@H](O)O[C@@H]2CO)[C@H](O)[C@@H](O)[C@H]1O`: the outcome was inactive.
Next, `O=C(NCc1ncc(C(F)(F)F)cc1Cl)c1c(Cl)cccc1Cl`: “inactive”; `C#CC(O)C(CC)CCCC` (stereo not given): “inactive”.
The same measure for `C=CC(=O)OCCOC(=O)C=C`: “inactive”; for `CC1(C)COCN1`: “inactive”; for `COCC1CCC(CO)CC1` (stereo not given): “inactive”.
Next, `Cc1ccc(C)c(OCCCC(C)(C)C(=O)O)c1`: “inactive”.
Turning to `CC(=O)O[C@H]1C[C@@H]2CC[C@@]1(C)C2(C)C`, the compound was called inactive.
Next, `O=C(F)C(F)(F)C(F)(F)C(F)(F)C(F)F`: “inactive”; `C=CC(=O)OCCCCCCCC(C)C`: “inactive”.
The same measure for `COC(OC(C)=O)c1ccccc1` (stereo not given): “inactive”.
The same measure for `CC(=O)CC(C)(C)O`: “inactive”; for `CC(C)c1ccc2c(c1)CC[C@H]1[C@](C)(CN)CCC[C@]21C`: “inactive”; for `O=S(=O)(OCCOC(F)(F)F)C(F)(F)F`: “inactive”.
`NCC(F)(F)C(F)(F)C(F)(F)C(F)(F)C(F)(F)C(F)(F)F`: the result was inactive.
For the compound `CCCCCCCCCC(C)=O`, the compound was classed as inactive.
Next, `CCCCOCCOCCOCc1cc2c(cc1CCC)OCO2`: “inactive”.
